Several values for one entry are separate records, joined by “and”; a condition that tells them apart may be missing. Equal entries are not always repeated. The source holds several records for some structures; these can differ, active in one and inactive in another. Activity calls are given as the source filed them. How the source made its calls: active means hit-call score of the fitted dose curve at least 0.9, where 1 is the maximum; inactive means score below 0.9.
These compounds were tested on E-selectin (Homo sapiens) (UniProt P16581) (assay: BSK_LPS_Eselectin: BioMAP Diversity Plus: LPS Assay for Eselectin Biomarker Activity (AID 2283077)). Conditions: primary human HUVEC with PBMC; actives raise or lower the signal.
Chain of E-selectin (Homo sapiens) (P16581 whole entry, looked up): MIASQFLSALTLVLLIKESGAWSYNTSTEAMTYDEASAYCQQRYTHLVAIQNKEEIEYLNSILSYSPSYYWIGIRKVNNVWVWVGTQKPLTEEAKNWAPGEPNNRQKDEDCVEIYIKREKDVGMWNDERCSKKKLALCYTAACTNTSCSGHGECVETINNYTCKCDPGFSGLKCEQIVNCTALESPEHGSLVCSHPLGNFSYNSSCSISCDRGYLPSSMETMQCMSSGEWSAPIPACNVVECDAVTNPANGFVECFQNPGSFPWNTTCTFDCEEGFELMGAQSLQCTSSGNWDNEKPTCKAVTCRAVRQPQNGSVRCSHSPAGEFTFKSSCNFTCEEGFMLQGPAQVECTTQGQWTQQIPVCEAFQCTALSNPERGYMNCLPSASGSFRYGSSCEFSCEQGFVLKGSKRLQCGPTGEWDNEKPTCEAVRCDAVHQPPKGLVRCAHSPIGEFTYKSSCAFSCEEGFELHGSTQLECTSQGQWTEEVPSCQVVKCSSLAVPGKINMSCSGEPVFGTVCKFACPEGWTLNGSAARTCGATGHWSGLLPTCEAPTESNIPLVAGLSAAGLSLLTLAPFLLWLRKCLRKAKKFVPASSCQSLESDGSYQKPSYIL
Protocol: BSK_LPS is a cell-based, multiplexed-readout assay that uses umbilical vein endothelium and peripheral blood mononuclear cells, a human vascular primary cell co-culture, with measurements taken at 24 hours after chemical dosing in a 96-well plate.BSK_LPS_Eselectin is an assay component measured in the BSK_LPS assay. It measures E-selectin antibody related to regulation of gene expression using ELISA technology.Data from the assay component BSK_LPS_Eselectin was analyzed into 1 assay endpoint. This assay endpoint, BSK_LPS_Eselectin, was analyzed with bidirectional fitting relative to DMSO as the negative control and baseline of activity. Using a type of binding reporter, gain or loss-of-signal activity can be used to understand changes in the signaling as they relate to the gene SELE. Furthermore, this assay endpoint can be referred to as a primary readout, because this assay has produced multiple assay endpoints where this one serves a signaling function. To generalize the intended target to other relatable targets, this assay endpoint is annotated to the cell adhesion molecules intended target family, where the subfamily is selectins.
The levels of cell surface (or secreted, indicated by the prefix "s") biomarker endpoints were measured by ELISA. Overt cytotoxicity to cells in confluent adherent cultures (all systems other than the BT system) was assessed by measuring total protein levels using sulforhodamine B (SRB) staining in parallel cultures at the time of biomarker measurements, indicated as SRB endpoints. For proliferation assays for adherent cell types, individual cell types are cultured at sub-confluence and relative cell numbers quantified by SRB staining at time points optimized for each system (48 h: 3C and CASM3C systems; 72 h: BT and HDF3CGF systems; 96 h: SAg system). SRB was performed by staining cells with 0.1% SRB after fixation with 10% TCA and reading wells at 560 nm.Viability and proliferation of PBMC (T cells) was quantified by Alamar Blue reduction for the SAg and BT systems. For PBMC viability (referred to as PBMC Cytotoxicity within the assay endpoint names), cells were plated (75,000/well in a 96-well plate) and then chemical samples added for 1 h before addition of activators, SEB and TSST-1 (20 ng/mL final concentration each). Cells were incubated for 90 h. Then, Alamar Blue (20 uL/well) (Invitrogen, Cat DAL1100) was added for 6 h, and the plates were read with a fluorescence microplate reader at 546/580 nm (excitation/emission). For PBMC proliferation, cells were plated and activated as above but incubated for only 16 h prior to addition of Alamar Blue. Plates were read after 6 h.
With ClC(Cl)=C(c1ccc(Cl)cc1)c1ccc(Cl)cc1 the AC50 was 30.6 µM (active). With Cc1ccccc1CO[C@@H]1C[C@@]2(C(C)C)CC[C@]1(C)O2 the outcome was “inactive”. In the case of CCC(=O)O[C@H]1CC[C@H]2[C@@H]3CCC4=CC(=O)CC[C@]4(C)[C@H]3CC[C@]12C, the AC50 is reported as 29.4 µM (active). For CCOP(=S)(OCC)SCSC(C)(C)C, the outcome was “inactive”. For Cc1ccc(O)c(C)c1, the outcome was “inactive”. In the case of Clc1ccc(Cl)cc1, the outcome is reported as “inactive”. In the case of CC(C)(c1ccccc1)c1ccc(O)cc1, the AC50 is reported as 36.7 µM (active). With O=C(O)C(F)(F)C(F)(F)C(F)(F)C(F)(F)C(F)(F)C(F)(F)C(F)(F)C(F)(F)F the outcome was “inactive”. CCC(C)(CC)c1cc(NC(=O)c2c(OC)cccc2OC)on1 was tested, and the outcome was “inactive”. In the case of CCCCCCCCCc1ccc(O)cc1, the AC50 is reported as 29.9 µM (active). With O=C(N[C@H]1CN2CCC1CC2)c1cc2ccoc2cn1 the outcome was “inactive”. Cc1cc(-c2ccc(N)c(C)c2)ccc1N was tested, and the outcome was “inactive”. With Cc1cc2c3c(c1)C(c1ccccc1)=N[C@@H](NC(=O)c1ccncc1)C(=O)N3CC2 the outcome was “inactive”. In the case of Oc1c(Cl)c(Cl)c(Cl)c(Cl)c1Cl, the AC50 is reported as 27.1 µM (active) and the outcome is reported as “inactive”. With c1cc2ccc3cccc4ccc(c1)c2c34 the outcome was “inactive”. For Nc1ccc(-c2ccc(N)cc2)cc1, the outcome was “inactive”. CCNc1nc(NC(C)C)nc(SC)n1 was tested, and the outcome was “inactive”. For CO/C=C(/C(=O)OC)c1ccccc1COc1cccc(C(F)(F)F)n1, the AC50 was 7.16 µM (active). With CCCCCCOC(=O)c1ccccc1C(=O)OCCCCCC the outcome was “inactive”. In the case of Oc1ccc(C(c2ccc(O)cc2)(C(F)(F)F)C(F)(F)F)cc1, the AC50 is reported as 32.4 µM (active). For CC1=C2C[C@H]3[C@@H](CC=C4C[C@@H](O)CC[C@@]43C)[C@@H]2CC[C@]12O[C@@H]1C[C@H](C)CN[C@H]1[C@H]2C, the outcome was “inactive”. In the case of O=C(O)C(F)(F)C(F)(F)C(F)(F)C(F)(F)C(F)(F)F, the outcome is reported as “inactive”. Cc1ccccc1[N+](=O)[O-] was tested, and the outcome was “inactive”. For Oc1ccc(Cl)cc1Cl, the outcome was “inactive”. In the case of O=S(=O)(O)C(F)(F)C(F)(F)C(F)(F)C(F)(F)F, the outcome is reported as “inactive”. For ClC1=C(Cl)[C@]2(Cl)[C@@H]3[C@H]4C[C@H]([C@@H]5O[C@H]45)[C@@H]3[C@@]1(Cl)C2(Cl)Cl, the outcome was “inactive”. With CCC(C)(c1ccc(O)cc1)c1ccc(O)cc1 the outcome was “inactive”. In the case of C[C@]12CCC(=O)C=C1CC[C@@H]1[C@@H]2CC[C@@]2(C)[C@H]1CC[C@]2(C)O, the outcome is reported as “inactive”. With CCCCCCCCOC(=O)c1ccccc1C(=O)OCCCCCCCC the outcome was “inactive”. In the case of Cc1cccc(C)c1N, the outcome is reported as “inactive”. With CCSC(=O)N(CC)C1CCCCC1 the outcome was “inactive”. In the case of Cc1cccc([N+](=O)[O-])c1, the outcome is reported as “inactive”. ClC1=C(Cl)[C@]2(Cl)[C@@H]3[C@@H](Cl)[C@H]4O[C@H]4[C@@H]3C1(Cl)C2(Cl)Cl was tested, and the outcome was “inactive”. For CN(C)CCO, the outcome was “inactive”. For CN(C)c1nc(=O)n(C2CCCCC2)c(=O)n1C, the outcome was “inactive”. For O=S(=O)(O)C(F)(F)C(F)(F)C(F)(F)C(F)(F)C(F)(F)C(F)(F)F, the outcome was “inactive”. With O=C(O)C(F)(F)C(F)(F)C(F)(F)C(F)(F)C(F)(F)C(F)(F)C(F)(F)C(F)(F)C(F)(F)F the AC50 was 53.8 µM (active) and 51 µM (active) and the outcome was “inactive”. For C1CC2OC2CC1C1CO1 (stereo not given), the outcome was “inactive”.

— PubChem BioAssay (EPA / NIEHS)
